In PubChem BioAssay AID1159580 (chemical genetic matrix, 2015):
About 2,000 (36%) of roughly 5,500 compounds were called active. Another 18% or so got no clear call; they are omitted. This is one part of the list. Values without a mark were called inactive. No stated cut-off is given here; in the data, active means normalized growth mostly below about 0.91 (no sharp cut-off); inconclusive means no clear call, values can overlap the other calls; inactive means mostly above about 0.92.

Assay: chemical genetic growth profiling, strain panel (AID 1159580);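 further: tested at 20 µM; growth read once vehicle control cultures reached saturation at 30 °C; 1 = growth at the plate median or of vehicle wells; lower values mean less growth of the strain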
Settings: growth OD

SMILES: C1CCC(C(CC2CCCCN2)C2CCCCC2)CC1 (centres undefined)
- normalized growth (S. cerevisiae deletion strains, locus YJR066W, strain TOR1, active compounds read low): 0.973
- normalized growth (S. cerevisiae deletion strains, locus YJR075W, strain HOC1, active compounds read low): 0.606 (active)
- normalized growth (S. cerevisiae deletion strains, locus YKL009W, strain mrt4, active compounds read low): 1
- normalized growth (S. cerevisiae deletion strains, locus YKL068W, active compounds read low): 1.01
- normalized growth (S. cerevisiae deletion strains, locus YKL085W, strain MDH1 (second series), active compounds read low): 0.996
- normalized growth (S. cerevisiae deletion strains, locus YKL085W, strain MDH1, active compounds read low): 0.996
- normalized growth (S. cerevisiae deletion strains, locus YKL160W, strain elf1, active compounds read low): 0.952
- normalized growth (S. cerevisiae deletion strains, locus YKL190W, strain CNB1, active compounds read low): 0.143 (active)
- normalized growth (S. cerevisiae deletion strains, locus YKR001C, strain vps1, active compounds read low): 0.0792 (active)
- normalized growth (S. cerevisiae deletion strains, locus YKR026C, strain gcn3, active compounds read low): 0.988
- normalized growth (S. cerevisiae deletion strains, locus YKR091W, strain srl3, active compounds read low): 0.989
- normalized growth (S. cerevisiae deletion strains, locus YLL001W, strain dnm1, active compounds read low): 0.992
- normalized growth (S. cerevisiae deletion strains, locus YLL026W, active compounds read low): 0.985
- normalized growth (S. cerevisiae deletion strains, locus YLL041C, strain sdh2, active compounds read low): 0.967
- normalized growth (S. cerevisiae deletion strains, locus YLR027C, strain aat2, active compounds read low): 0.977
- normalized growth (S. cerevisiae deletion strains, locus YLR039C, strain RIC1, active compounds read low): 0.247 (active)
- normalized growth (S. cerevisiae deletion strains, locus YLR058C, strain SHM2, active compounds read low): 0.703 (active)
- normalized growth (S. cerevisiae deletion strains, locus YLR102C, strain apc9, active compounds read low): 1.01
- normalized growth (S. cerevisiae deletion strains, locus YLR113W, strain HOG1, active compounds read low): 1.02
- normalized growth (S. cerevisiae deletion strains, locus YLR221C, strain rsa3, active compounds read low): 0.98
- normalized growth (S. cerevisiae deletion strains, locus YLR258W, strain gsy2, active compounds read low): 0.99
- normalized growth (S. cerevisiae deletion strains, locus YLR262C, strain YPT6 (second series), active compounds read low): 1.08
- normalized growth (S. cerevisiae deletion strains, locus YLR262C, strain YPT6, active compounds read low): 0.151 (active)
- normalized growth (S. cerevisiae deletion strains, locus YLR268W, strain sec22, active compounds read low): 0.605 (active)
- normalized growth (S. cerevisiae deletion strains, locus YLR320W, strain mms22, active compounds read low): 0.862 (active)
- normalized growth (S. cerevisiae deletion strains, locus YLR330W, strain CHS5, active compounds read low): 0.381 (active)
- normalized growth (S. cerevisiae deletion strains, locus YLR342W, strain FKS1 (second series), active compounds read low): 0.167 (active)
- normalized growth (S. cerevisiae deletion strains, locus YLR342W, strain FKS1, active compounds read low): 0.981
- normalized growth (S. cerevisiae deletion strains, locus YLR357W, strain rsc2, active compounds read low): 0.963
- normalized growth (S. cerevisiae deletion strains, locus YLR370C, strain arc18, active compounds read low): 0.981
- normalized growth (S. cerevisiae deletion strains, locus YLR371W, strain rom2, active compounds read low): 0.266 (active)
- normalized growth (S. cerevisiae deletion strains, locus YLR384C, strain iki3, active compounds read low): 0.972
- normalized growth (S. cerevisiae deletion strains, locus YLR418C, strain cdc73, active compounds read low): 0.423 (active)
- normalized growth (S. cerevisiae deletion strains, locus YML016C, strain PPZ1, active compounds read low): 0.363 (active)
- normalized growth (S. cerevisiae deletion strains, locus YML032C, strain rad52, active compounds read low): 0.877 (active)
- normalized growth (S. cerevisiae deletion strains, locus YML120C, strain ndi1, active compounds read low): 0.973
- normalized growth (S. cerevisiae deletion strains, locus YML124C, strain tub3, active compounds read low): 0.954
- normalized growth (S. cerevisiae deletion strains, locus YMR058W, strain fet3, active compounds read low): 0.853 (active)
- normalized growth (S. cerevisiae deletion strains, locus YMR078C, strain ctf18, active compounds read low): 1.02
- normalized growth (S. cerevisiae deletion strains, locus YMR125W, strain sto1, active compounds read low): 0.897
- normalized growth (S. cerevisiae deletion strains, locus YMR129W, active compounds read low): 0.972
- normalized growth (S. cerevisiae deletion strains, locus YMR205C, strain PFK2, active compounds read low): 0.93
- normalized growth (S. cerevisiae deletion strains, locus YMR223W, strain ubp8, active compounds read low): 0.454 (active)
- normalized growth (S. cerevisiae deletion strains, locus YMR231W, strain pep5, active compounds read low): 0.0752 (active)
- normalized growth (S. cerevisiae deletion strains, locus YMR263W, strain SAP30, active compounds read low): 0.843 (active)
- normalized growth (S. cerevisiae deletion strains, locus YMR307W, strain GAS1, active compounds read low): 0.174 (active)
- normalized growth (S. cerevisiae deletion strains, locus YNL067W, strain RPL9B, active compounds read low): 0.793 (active)
- normalized growth (S. cerevisiae deletion strains, locus YNL071W, strain lat1, active compounds read low): 0.975
- normalized growth (S. cerevisiae deletion strains, locus YNL183C, strain NPR1, active compounds read low): 0.976
- normalized growth (S. cerevisiae deletion strains, locus YNL209W, strain ssb2, active compounds read low): 0.974
- normalized growth (S. cerevisiae deletion strains, locus YNL233W, strain BNI4, active compounds read low): 0.245 (active)
- normalized growth (S. cerevisiae deletion strains, locus YNL248C, strain rpa49, active compounds read low): 0.926
- normalized growth (S. cerevisiae deletion strains, locus YNL250W, strain rad50, active compounds read low): 1.01
- normalized growth (S. cerevisiae deletion strains, locus YNL271C, strain bni1, active compounds read low): 1.01
- normalized growth (S. cerevisiae deletion strains, locus YNL298W, strain CLA4, active compounds read low): 1.01
- normalized growth (S. cerevisiae deletion strains, locus YNL307C, strain MCK1, active compounds read low): 0.267 (active)
- normalized growth (S. cerevisiae deletion strains, locus YNL322C, strain KRE1 (second series), active compounds read low): 0.975
- normalized growth (S. cerevisiae deletion strains, locus YNR049C, strain mso1, active compounds read low): 0.99
- normalized growth (S. cerevisiae deletion strains, locus YNR052C, strain pop2, active compounds read low): 0.14 (active)
- normalized growth (S. cerevisiae deletion strains, locus YOL006C, strain TOP1, active compounds read low): 0.115 (active)
- normalized growth (S. cerevisiae deletion strains, locus YOL147C, strain pex11, active compounds read low): 0.941
- normalized growth (S. cerevisiae deletion strains, locus YOR001W, strain rrp6, active compounds read low): 0.893
- normalized growth (S. cerevisiae deletion strains, locus YOR061W, strain CKA2, active compounds read low): 0.114 (active)
- normalized growth (S. cerevisiae deletion strains, locus YOR069W, strain VPS5, active compounds read low): 0.906 (active)
- normalized growth (S. cerevisiae deletion strains, locus YOR070C, strain gyp1, active compounds read low): 0.979
- normalized growth (S. cerevisiae deletion strains, locus YOR080W, strain dia2, active compounds read low): 0.988
- normalized growth (S. cerevisiae deletion strains, locus YOR083W, strain WHI5, active compounds read low): 0.94
- normalized growth (S. cerevisiae deletion strains, locus YOR106W, strain vam3, active compounds read low): 0.458 (active)
- normalized growth (S. cerevisiae deletion strains, locus YOR136W, strain idh2, active compounds read low): 0.77 (active)
- normalized growth (S. cerevisiae deletion strains, locus YOR144C, strain elg1, active compounds read low): 1.02
- normalized growth (S. cerevisiae deletion strains, locus YOR184W, strain ser1, active compounds read low): 0.608 (active)
- normalized growth (S. cerevisiae deletion strains, locus YOR231W, strain MKK1, active compounds read low): 1.02
- normalized growth (S. cerevisiae deletion strains, locus YOR265W, strain rbl2, active compounds read low): 0.979
- normalized growth (S. cerevisiae deletion strains, locus YOR270C, strain vph1, active compounds read low): 0.452 (active)
- normalized growth (S. cerevisiae deletion strains, locus YOR290C, strain snf2, active compounds read low): 0.869
- normalized growth (S. cerevisiae deletion strains, locus YOR316C, strain cot1, active compounds read low): 0.97
- normalized growth (S. cerevisiae deletion strains, locus YPL051W, strain arl3, active compounds read low): 0.886 (active)
- normalized growth (S. cerevisiae deletion strains, locus YPL055C, strain LGE1, active compounds read low): 0.4 (active)
- normalized growth (S. cerevisiae deletion strains, locus YPL078C, strain atp4, active compounds read low): 0.973
- normalized growth (S. cerevisiae deletion strains, locus YPL106C, strain sse1, active compounds read low): 0.984
- normalized growth (S. cerevisiae deletion strains, locus YPL240C, strain hsp82, active compounds read low): 0.98
- normalized growth (S. cerevisiae deletion strains, locus YPL241C, strain CIN2, active compounds read low): 0.93
- normalized growth (S. cerevisiae deletion strains, locus YPL256C, strain CLN2, active compounds read low): 1.02
- normalized growth (S. cerevisiae deletion strains, locus YPR119W, strain clb2, active compounds read low): 0.935
- normalized growth (S. cerevisiae deletion strains, locus YPR141C, strain kar3, active compounds read low): 1.03
- normalized growth (S. cerevisiae deletion strains, locus YPR163C, strain tif3, active compounds read low): 0.0807 (active)
- normalized growth (S. cerevisiae deletion strains, locus YPR167C, strain met16, active compounds read low): 0.844 (active)
- normalized growth (S. cerevisiae deletion strains, strain wtn01, active compounds read low): 0.317 (active)
- normalized growth (S. cerevisiae strains, strain wild type, active compounds read low): 0.314 (active)
